# Measurements reported in PubChem BioAssay.
# The source made the active and inactive calls. Unless noted, how the calls were made is not given here.
# Tests used:
# [1] = compounds binding Alexa647 anti-His antibody – biochemical, small-molecule microarray, 635 nm fluorescence, artefact control for SMM control protein annotation, primary screen (AID 1128); conditions: higher = more signal;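 further: score merges feature fluorescence with signal-to-noise for each printed compound spot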
# [2] = test system: Human papillomavirus type 1a E7 protein (residues 1-88); test: HPV1a E7 small-molecule binders, primary screen, biochemical, small-molecule microarray, residues 1-88, 635 nm (AID 1129); conditions: small-molecule microarray binding, fluorescence 635 nm; higher = more signal
# [3] = molecular target: Focal adhesion kinase 1 (Homo sapiens) (UniProt Q05397); test: PTK2 protein binding on printed compound slides – biochemical, small-molecule microarray, 635/667 nm fluorescence, BSA, DTT, primary screen (AID 1130); conditions: 635 nm fluorescence, higher = more signal;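 further: composite of spot emission at 667 nm and signal to noise over triplicate slides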
# [4] = test system: Fibrinogen (Alexa647-labelled); test: Alexa647-fibrinogen binding to printed small molecules – biochemical, small-molecule microarray, 635/667 nm fluorescence, artefact control for SMM control-protein annotation, profiling panel (AID 1131); conditions: fibrinogen-A647 binding fluorescence, higher = more signal;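 further: z-score merges 667 nm fluorescence with per-spot signal-to-noise over triplicate slides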
# [5] = molecular target: Follistatin (Homo sapiens) (UniProt P19883); test: FST protein binding to printed compounds – biochemical, small-molecule microarray, 635/667 nm fluorescence, primary screen (AID 1132); conditions: 635 nm fluorescence, higher = more signal
# [6] = molecular target: Fibroblast growth factor 2 (Homo sapiens) (UniProt P09038); test: basic fibroblast growth factor binding to printed compounds – biochemical, small-molecule microarray, 635/667 nm fluorescence, primary screen (AID 1133); conditions: FGF2, fluorescence 635/667, higher = more signal
# [7] = JC-1 mitochondrial potential readout, lung cancer cells – cell-based, A549, JC-1 fluorescence, basal, 24 h, 100 nL, profiling panel (AID 1138); conditions: higher = more signal;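 further: A549 lung adenocarcinoma cells under basal conditions with no added stimulus; test concentration not given here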
# Lefty1 = Lefty1 protein binding to printed compounds – biochemical, small-molecule microarray, 635/667 nm fluorescence, primary screen (AID 1139); conditions: fluorescence 635/667, higher = more signal
# [8] = test system: wheat germ agglutinin (Triticum aestivum), Alexa647-labelled; test: Alexa647-WGA lectin binding to printed small molecules – biochemical, small-molecule microarray, 635/667 nm fluorescence, artefact control for SMM control-protein annotation, profiling panel (AID 1140); conditions: WGA-A647 binding, 635 nm fluorescence, higher = more signal;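 further: score merges 667 nm feature emission with signal to noise over triplicate slides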
# [9] = molecular target: Luciferin 4-monooxygenase (Photinus pyralis) (UniProt P08659); test: inhibition of purified Photinus pyralis luciferase – biochemical, luminescence, purified enzyme, 2006 set, primary screen (AID 1141); conditions: purified firefly luciferase, SteadyGlo luminescence, 30 min; higher = more signal, called active from +8 up or from −8 down;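 further: cell-free assay with purified firefly luciferase at 100 ng per well in PBS; test concentration not given here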
# [10] = test system: Wnt5a (protein binding on small-molecule microarray); test: small molecules binding Wnt5a protein – biophysical, small-molecule microarray, 635/667 nm fluorescence, primary screen (AID 1142); conditions: 635 nm fluorescence, higher = more signal;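 further: fluorescence read at 667 nm with signal to noise per printed feature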
# [11] = ATP-based viability of Huh7 replicon cells – cell-based, CellTiter-Glo luminescence, basal, 48 h, cytotoxicity control for HCV replication inhibitor project, primary screen (AID 1143); conditions: higher = more signal, called active from +8 up or from −8 down;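 further: Huh7 hepatoma cells carrying a hepatitis C replication reporter with no stimulus; test concentration not given here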
# [12] = Pseudomonas biofilm growth suppression – PAO1 strain, BacTiter-Glo luminescence, LB-PBS, primary screen (AID 1144); conditions: P. aeruginosa PAO1 biofilm, 12 h, higher = more signal
# [13] = basal CRE-LacZ reporter activity in PC12 – cell-based, unstimulated, primary screen (AID 1145); conditions: no forskolin, luminescence, 4.5 h, higher = more signal, called active from +8 up or from −8 down
# [14] = forskolin-driven CRE-LacZ activity in PC12 – cell-based, CRE-LacZ reporter, forskolin-stimulated, primary screen (AID 1146); conditions: luminescence, 4.5 h, higher = more signal, called active from +8 up or from −8 down;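 further: PC12 cells with 6xCRE LacZ reporter stimulated by forskolin 10 µM; beta-galactosidase reporter signal reflecting CREB driven transcription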
# [15] = molecular target: Streptavidin (Streptomyces avidinii) (UniProt P22629); test: compounds binding control protein streptavidin – biophysical, small-molecule microarray, 635/667 nm fluorescence, artefact control for SMM compound annotation, primary screen (AID 1147); conditions: higher = more signal;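 further: signal reflects streptavidin binding to arrayed compounds as a control protein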
# [16] = probe aInhba binding on compound microarray – biochemical, small-molecule microarray, 635/667 nm fluorescence, primary screen (AID 1148); conditions: higher = more signal;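 further: score merges 667nm spot fluorescence with signal-to-noise for antibody binding to printed compounds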
# Torsin-1A (Homo sapiens) [17] = molecular target: Torsin-1A (Homo sapiens) (UniProt O14656); test: TOR1A wild-type binding on microarray – cell lysate, small-molecule microarray, lysate, 635/667 nm, primary screen (AID 1149); conditions: COS7 hTOR1A-WT lysate, 635 nm fluorescence, higher = more signal
# Torsin-1A (Homo sapiens) [18] = molecular target: Torsin-1A (Homo sapiens) (UniProt O14656); test: torsin A mutant lysate binding on microarrays – cell lysate, small-molecule microarray, COS7 lysate, 635/667 nm fluorescence, primary screen (AID 1150); conditions: COS7 hTOR1A mutant lysate, 635 nm fluorescence, higher = more signal;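 further: score pools 667 nm emission and signal to noise measuring lysate protein binding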
# [19] = test system: Sonic hedgehog protein (Shh); test: Sonic hedgehog microarray binding compounds – biochemical, small-molecule microarray, 635/667 nm fluorescence, primary screen (AID 1151); conditions: 635 nm fluorescence, higher = more signal;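 further: Shh protein binding to compounds spotted on small-molecule microarray slides; score combines spot fluorescence intensity with signal-to-noise across triplicate slides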
# Fibroblast growth factor 2 (Homo sapiens), sequence (P09038 whole entry, looked up): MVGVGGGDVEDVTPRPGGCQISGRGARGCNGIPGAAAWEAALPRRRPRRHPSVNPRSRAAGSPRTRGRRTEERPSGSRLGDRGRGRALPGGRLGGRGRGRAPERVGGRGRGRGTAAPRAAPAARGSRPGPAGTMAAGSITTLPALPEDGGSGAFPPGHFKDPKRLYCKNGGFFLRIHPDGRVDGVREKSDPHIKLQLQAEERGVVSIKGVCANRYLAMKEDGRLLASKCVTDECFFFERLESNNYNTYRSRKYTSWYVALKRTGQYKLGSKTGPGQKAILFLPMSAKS
# Follistatin (Homo sapiens), sequence (P19883 whole entry, looked up): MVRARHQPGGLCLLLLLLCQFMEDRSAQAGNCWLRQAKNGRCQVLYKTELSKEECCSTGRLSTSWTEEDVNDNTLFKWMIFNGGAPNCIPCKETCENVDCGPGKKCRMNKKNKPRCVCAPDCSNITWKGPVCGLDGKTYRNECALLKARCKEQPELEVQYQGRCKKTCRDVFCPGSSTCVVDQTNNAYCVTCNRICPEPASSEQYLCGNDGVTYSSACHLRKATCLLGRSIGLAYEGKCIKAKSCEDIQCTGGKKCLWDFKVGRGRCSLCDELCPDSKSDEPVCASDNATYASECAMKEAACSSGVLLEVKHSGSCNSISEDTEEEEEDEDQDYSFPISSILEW
# Luciferin 4-monooxygenase (Photinus pyralis), sequence (P08659 whole entry, looked up): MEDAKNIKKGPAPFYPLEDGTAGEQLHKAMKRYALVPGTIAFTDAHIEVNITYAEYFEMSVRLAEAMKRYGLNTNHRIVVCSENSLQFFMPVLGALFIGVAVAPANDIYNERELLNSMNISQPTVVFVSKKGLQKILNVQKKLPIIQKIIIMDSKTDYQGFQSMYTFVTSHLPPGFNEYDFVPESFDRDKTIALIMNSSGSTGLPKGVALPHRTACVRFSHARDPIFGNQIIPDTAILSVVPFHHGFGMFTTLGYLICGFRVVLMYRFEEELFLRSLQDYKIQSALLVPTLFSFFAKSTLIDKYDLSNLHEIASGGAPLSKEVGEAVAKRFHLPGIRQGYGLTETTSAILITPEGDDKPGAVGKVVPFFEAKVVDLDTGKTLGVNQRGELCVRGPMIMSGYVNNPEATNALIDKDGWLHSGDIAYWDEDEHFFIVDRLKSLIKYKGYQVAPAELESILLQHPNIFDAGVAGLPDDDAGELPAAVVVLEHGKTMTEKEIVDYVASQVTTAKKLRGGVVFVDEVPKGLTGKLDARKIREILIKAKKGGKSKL
# Focal adhesion kinase 1 (Homo sapiens), sequence (Q05397 whole entry, looked up): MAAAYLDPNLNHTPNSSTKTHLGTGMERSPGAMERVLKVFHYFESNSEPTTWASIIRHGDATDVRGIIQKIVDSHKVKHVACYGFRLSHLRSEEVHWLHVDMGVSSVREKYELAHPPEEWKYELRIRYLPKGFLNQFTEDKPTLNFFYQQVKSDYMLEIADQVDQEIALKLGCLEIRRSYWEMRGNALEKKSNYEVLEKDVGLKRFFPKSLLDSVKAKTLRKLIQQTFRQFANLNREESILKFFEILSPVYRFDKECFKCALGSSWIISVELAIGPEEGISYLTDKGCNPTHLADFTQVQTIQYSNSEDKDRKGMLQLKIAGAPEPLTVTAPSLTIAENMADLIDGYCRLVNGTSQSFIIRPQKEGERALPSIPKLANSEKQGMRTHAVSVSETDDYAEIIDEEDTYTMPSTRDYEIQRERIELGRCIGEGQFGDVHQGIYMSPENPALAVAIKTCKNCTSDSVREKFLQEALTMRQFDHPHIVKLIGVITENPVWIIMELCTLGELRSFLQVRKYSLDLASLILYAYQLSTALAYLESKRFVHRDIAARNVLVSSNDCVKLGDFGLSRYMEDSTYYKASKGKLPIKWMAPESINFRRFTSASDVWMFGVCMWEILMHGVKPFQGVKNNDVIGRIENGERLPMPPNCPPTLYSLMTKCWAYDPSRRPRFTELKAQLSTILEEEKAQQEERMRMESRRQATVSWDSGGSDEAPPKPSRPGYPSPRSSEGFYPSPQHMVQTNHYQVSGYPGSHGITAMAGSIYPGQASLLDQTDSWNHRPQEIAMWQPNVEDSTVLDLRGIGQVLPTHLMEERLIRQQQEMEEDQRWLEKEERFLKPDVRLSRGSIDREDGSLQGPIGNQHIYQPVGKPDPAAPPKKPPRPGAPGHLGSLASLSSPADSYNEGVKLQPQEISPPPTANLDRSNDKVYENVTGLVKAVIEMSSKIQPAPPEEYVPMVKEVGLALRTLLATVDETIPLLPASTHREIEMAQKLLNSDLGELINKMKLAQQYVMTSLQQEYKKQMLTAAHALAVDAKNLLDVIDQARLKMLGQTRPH
# Torsin-1A (Homo sapiens), sequence (O14656 whole entry, looked up): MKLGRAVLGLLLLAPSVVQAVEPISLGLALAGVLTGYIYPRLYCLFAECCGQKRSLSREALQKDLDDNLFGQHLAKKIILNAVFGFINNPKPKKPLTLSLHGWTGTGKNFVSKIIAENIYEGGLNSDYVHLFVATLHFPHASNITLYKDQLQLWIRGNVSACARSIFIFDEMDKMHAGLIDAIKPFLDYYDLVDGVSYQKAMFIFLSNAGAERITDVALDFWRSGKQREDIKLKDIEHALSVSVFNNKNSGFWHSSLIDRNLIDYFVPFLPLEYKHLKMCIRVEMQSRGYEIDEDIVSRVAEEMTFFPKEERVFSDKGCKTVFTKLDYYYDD
# Streptavidin (Streptomyces avidinii), sequence (P22629 whole entry, looked up): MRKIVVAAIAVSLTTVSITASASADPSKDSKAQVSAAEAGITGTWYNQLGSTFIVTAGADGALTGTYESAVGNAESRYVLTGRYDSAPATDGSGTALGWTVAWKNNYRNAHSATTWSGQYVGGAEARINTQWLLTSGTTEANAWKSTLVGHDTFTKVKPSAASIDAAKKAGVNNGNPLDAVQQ
SMILES,composite z-score [1],composite z-score [2],composite z-score [3],composite z-score [4],composite z-score [5],composite z-score [6],z-score [7],composite z-score (Lefty1),composite z-score [8],z-score [9],composite z-score [10],z-score [11],z-score [12],z-score [13],z-score [14],composite z-score [15],composite z-score [16],composite z-score (Torsin-1A (Homo sapiens) [17]),composite z-score (Torsin-1A (Homo sapiens) [18]),composite z-score [19]
O=C1C2C=CC(C(O)c3ccc(-c4ccccc4)s3)N(n3cnnc3)C2C(=O)N1Cc1ccccc1 (stereo not given),1.46,-0.283,0.0347,0.708,-0.279,-0.625,-1.32,-0.69,0.525,1.77 (inactive),-0.18,-0.291 (inactive),-0.669 (inactive),0.481 (inactive),0.288 (inactive),-0.116,-0.0087,-0.412,-0.468,-0.683
COCC(=C=CC[C@H](O)c1ccc(OCCO)cc1)C[C@H](O)c1cc(Cl)cc(Cl)c1O,0.773,0.907,-0.427,0.799,1.38,1.4,0.268,1.47,0.0552,-0.846 (inactive),0.635,-7.94 (inactive),-0.984 (inactive),11.1 (active),0.96 (inactive),0.169,0.0849,1.06,0.3,2.26
[N-]=[N+]=NCc1ccccc1C[C@@]1(C(=O)N2CCOCC2)N=C(c2ccc(OCCCO)cc2)O[C@@H]1c1ccccc1CN=[N+]=[N-],3.09,1.25,0.829,0.978,1.05,0.684,0.74,0.365,1.3,-0.832 (inactive),1.44,-3.44 (inactive),-1.02 (inactive),1.7 (inactive),-0.0755 (inactive),1.56,0.985,0.375,0.193,0.704
CCOC(=O)C[C@H]1[C@H](OC(=O)Cc2ccc3c(c2)OCO3)[C@@H](NC(=O)c2ccc(-c3ccccc3)cc2)c2cc(OCCCO)ccc2N1C(=O)c1ccccc1,0.18,1.06,0.356,0.672,0.526,0.685,2.42,0.419,0.507,-1.16 (inactive),0.0105,-0.299 (inactive),-1.24 (inactive),3.12 (inactive),-1.27 (inactive),0.0534,0.0906,0.328,0.132,0.358
COCCOC(=O)N1C(=O)[C@@]2(c3cc(C#CCC(C(=O)OC)C(=O)OC)ccc31)[C@H](c1ccccc1OCCO)N1[C@H](c3ccccc3)[C@H](c3ccccc3)OC(=O)[C@H]1[C@@H]2C(N)=O,2.79,1.19,-0.418,0.942,1.08,1.29,0.833,0.714,1.1,-0.834 (inactive),0.53,-3.11 (inactive),0.451 (inactive),1.16 (inactive),2.17 (inactive),0.0558,0.137,0.402,0.689,1.52
CCCCC=C[C@@H](NC(=O)c1cccs1)c1ccccc1,0.813,0.837,0.351,0.983,-0.145,0.067,0.679,-0.389,1.13,0.969 (inactive),0.0001,-2.49 (inactive),0.15 (inactive),-0.951 (inactive),-0.548 (inactive),0.801,0.261,0.0798,0.454,-0.216
COCCOC(=O)N1C(=O)[C@@]2(c3cc(C#CCNC(N)=O)ccc31)[C@H](C(=O)N1CCN(c3ncccn3)CC1)[C@H]1C(=O)O[C@H](c3ccccc3)[C@H](c3ccccc3)N1[C@@H]2c1ccccc1OCCO,1.24,1.07,0.261,0.797,1.37,0.406,-1.55,0.889,0.749,1.05 (inactive),0.518,-1.32 (inactive),-0.94 (inactive),-0.141 (inactive),-0.44 (inactive),0.605,0.0184,0.223,0.416,0.692
COCCOC(=O)N1C(=O)[C@@]2(c3cc(C#CCC(C(=O)OC)C(=O)OC)ccc31)[C@H](C(=O)N1CCCCCCC1)[C@H]1C(=O)O[C@H](c3ccccc3)[C@H](c3ccccc3)N1[C@@H]2c1ccc(OCCO)cc1,0.887,1.25,1.97,0.965,1.49,1.62,-1.49,1.65,1.6,-0.0546 (inactive),1.42,-2.31 (inactive),-1.02 (inactive),-1.15 (inactive),-0.0519 (inactive),3.01,1.69,2.01,1.87,2.32
Cc1cc(C)cc(N2C(=O)CS(=O)(=O)C2c2cccc([N+](=O)[O-])c2)c1 (stereo not given),1.11,0.632,0.894,0.829,0.508,0.126,0.382,0.874,0.841,-0.273 (inactive),0.223,-2.18 (inactive),-0.527 (inactive),-0.0243 (inactive),-0.494 (inactive),1.26,0.952,0.513,0.897,0.659
COc1ccc(CCNC(=O)[C@@H]2c3ccccc3C(=O)N(Cc3ccc(OC(F)(F)F)cc3)[C@H]2c2ccc(CO)cc2)cc1,1.66,0.901,0.658,0.0913,1.18,0.494,1.48,0.147,0.213,-0.243 (inactive),0.446,-2.71 (inactive),-0.676 (inactive),-0.475 (inactive),-0.206 (inactive),-0.0886,-0.0465,-0.271,0.366,-0.144
